This is one part of the list. Results filed as inconclusive are left out. Calls of active or inactive are those of the source. The call rests on the fitted dose curve; in most records, active means well fitted inhibition curve with a large enough effect; inconclusive means small, poorly fitted or top-dose-only effect; inactive means flat fitted curve, though single readings scatter.
target: ATP-dependent Clp protease proteolytic subunit (Bacillus subtilis (strain 168)) (UniProt P80244); test: qHTS Assay for Activators of ClpP: Hit Validation of Inhibitors; further: nearly all actives have a fitted effect of over 70% in size; conditions: purified B. subtilis ClpP, FRET-FV substrate cleavage, 20 min; series mostly up to 57.5 µM
Sequence (P80244 whole entry, looked up): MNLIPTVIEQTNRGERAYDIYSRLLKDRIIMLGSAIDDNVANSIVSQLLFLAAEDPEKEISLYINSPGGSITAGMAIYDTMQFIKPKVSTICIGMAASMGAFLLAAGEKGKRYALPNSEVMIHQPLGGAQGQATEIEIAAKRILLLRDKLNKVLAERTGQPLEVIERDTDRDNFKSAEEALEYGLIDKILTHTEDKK
Description: The Clp protease proteolytic subunit (ClpP) is the core unit of the Clp complex belonging to the peptidase family S14 that hydrolyzes protein into small peptides in the presence of ATP and magnesium. It is ubiquitously expressed and is the major protease in bacteria. […] Unlike common antibiotics that simply interfere with the essential enzyme activity, ADEP binding activates the ClpP core in the absence of the regulatory Clp-ATPases leading to uncontrolled proteolysis and eventually cell death. Activators binding to the docking site on ClpP can also block formation of the ClpXP and ClpA/C-P holoenzyme complexes interfering with the normal biological functions of ClpP and thus have the potential to become new anti-microbials. To identify activators of ClpP, a FRET based quenching reversal assay was developed using a purified B. subtilis ClpP and a decapeptide substrate (FRET-FV). The FRET-FV is tagged with a fluorescent molecule amino benzoic acid (donor) at the N-terminus and a nitrotyrosine quencher (acceptor) at the C-terminus. FRET-FV cleaves upon activation of ClpP with ADEP treatement and reverses the quenching effect of the nitrotyrosine causing an increase in fluorescence emission signal at 430nm. This assay was used to screen the Molecular Libraries Small Molecule Repository (MLSMR). NIH Molecular Libraries Probe Production Centers Network [MLPCN] NIH Chemical Genomics Center [NCGC] MLPCN Grant: MH095569 Assay Submitter (PI): Michael Maurizi, National Cancer Institute
Two and a half microL/well of purified enzyme solution (final concentrations 10 microg/mL B. subtilis ClpP in 100 mM Tris/HCl pH8, 100 mM KCl, 0.05% low protease BSA, 2.5% glycerol, 0.01% Tween-20 buffer) was dispensed into 1536-well assay plates (Greiner, black solid, medium-binding plates) with Aurora Discovery BioRAPTR Flying Reagent Dispenser (FRD, Beckton-Dickenson). Compound solution (23 nL) was transferred to the assay plate using Kalypsys pin tool equipped with a 1536-pin tool. One and a half microL/well substrate solution (final concentrations 3 microM FRET-FV substrate in 100 mM Tris/HCl pH8, 100 mM KCl, 0.05% low protease BSA, 2.5% glycerol, 0.01% Tween-20 buffer) was then added for a total of 4 microL final reaction volume. FRET signals at time 0 and after 20 min room temperature incubation were obtained using the PerkinElmer Envision plate reader with 320nm excitation and 430nm emission filters. Delta FRET value (Time 20 - Time 0) was calculated and normalized to the delta FRET value of positive control ADEP (5.8 microM final concentration) and negative control DMSO and no enzyme wells.

SMILES	Potency
COc1cc2[nH]c(=O)n(Cc3ccc(C(=O)NCc4ccc(C)cc4)cc3)c(=O)c2cc1OC	inactive
CCOC(=O)N1CCN(C(=O)c2ccc3nc4cc(Cl)ccc4c(=O)n3c2)CC1	27.3 µM (active)
CN(C(=O)c1cc2c(=O)n3ccccc3nc2s1)C1CCCCC1	13.7 µM (active)
O=C(Nc1ccc2oc(-c3ccc4ccccc4c3)nc2c1)c1cccs1	10.9 µM (active)
Cc1nc2sc(C)c(C)n2c(=O)c1S(=O)(=O)NCCc1ccc(Cl)cc1	24.3 µM (active)
COc1ccccc1NC(=O)c1oc2ccccc2c1NC(=O)COc1ccccc1OC	21.7 µM (active)
CC(C)n1c(-c2cccs2)nc2ccccc21	21.7 µM (active)
Cc1cccc(-c2oc3ccc(-c4ccc5c(c4)OCO5)cc3c2C#Cc2cncn2C)c1	24.3 µM (active)
Fc1cc(F)c2nc(Nc3nc4c(F)cccc4s3)sc2c1	4.85 µM (active)
COc1ccc(CNC(=O)COC(=O)CCS(=O)(=O)c2ccc(C)cc2)cc1OC	inactive
CCN(CCCNC(=O)c1cc2c(=O)n(CC)c3ccccc3c2s1)Cc1ccccc1	inactive
COc1ccccc1CNC(=O)c1ccccc1NC(=O)c1nsc2ccccc12	24.3 µM (active)
CCOc1ccc(-c2nnc(-c3ccco3)o2)cc1	21.7 µM (active)
Cc1cccc(NC(=O)c2nnn(CC(=O)Nc3ccc(C(C)C)cc3)c2N)c1C	inactive
COc1ccc(CCNC(=O)c2ccc3c(c2)sc2nc(-c4ccc(C)cc4)cn23)cc1OC	27.3 µM (active)
CCCCn1c(=O)c2oc3ccccc3c2n(CC(=O)Nc2ccccc2OC)c1=O	inactive
CCCCN(C)c1ccc([N+](=O)[O-])cc1	inactive
CCOc1ccc(-c2cc(C)n3nc(C(=O)Nc4ccc(C)c(C)c4)cc3n2)cc1	inactive
